Results taken from PubChem BioAssay AID588676 (Johns Hopkins Ion Channel Center, 2011).
Hit rate of the full screen: of about 310,000 compounds, about 3,900 (1.3%) were called active.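 Rule for the calls: active = calcium-response B-score plate-corrected more than 3 library SD below zero, starting fluorescence within 5 deviations, no agonist response on first addition; inactive = the rest.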 The full list was thinned out, with actives kept by preference.

Each compound was assayed against Mas-related G-protein coupled receptor member X1 (Homo sapiens) (UniProt Q96LB2) (assay: antagonists of human MrgX1 receptor, primary screen, HEK293 cells, Fluo-4 calcium flux (AID 588676;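 for B-score: peak minus trough fluorescence over baseline after final BAM8-22 challenge near maximal dose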)). Conditions: Fluo-4, BAM8-22 antagonism, at 10 µM; active compounds read low.
Sequence of Mas-related G-protein coupled receptor member X1 (Homo sapiens) (Q96LB2 whole entry, looked up): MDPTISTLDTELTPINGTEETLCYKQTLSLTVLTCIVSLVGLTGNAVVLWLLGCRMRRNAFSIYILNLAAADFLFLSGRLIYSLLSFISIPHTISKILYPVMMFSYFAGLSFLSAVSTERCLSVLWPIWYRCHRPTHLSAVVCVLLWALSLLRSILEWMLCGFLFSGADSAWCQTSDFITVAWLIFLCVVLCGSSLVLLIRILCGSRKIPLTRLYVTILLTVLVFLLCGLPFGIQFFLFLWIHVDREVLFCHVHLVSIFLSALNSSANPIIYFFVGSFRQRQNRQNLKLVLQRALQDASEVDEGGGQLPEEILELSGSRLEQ

Compound	B-score
COc1ccc2c3c1O[C@H]1C[C@@H](O)C=C[C@@]31CCN(C)C2	inactive
CCc1ccc2[nH]c(=O)c(Cc3ccccc3)c(O)c2c1	inactive
CC(OC(=O)CCCOc1ccccc1)C(=O)Nc1ccc(Cl)cn1 (stereo not drawn)	inactive
Cc1cccc(NC(=O)N(Cc2cc3cc(C)cc(C)c3[nH]c2=O)CC2COCCO2)c1 (stereo not drawn)	inactive
Cc1ccc(CS(=O)(=O)c2ncc(Cl)c(C(=O)Nc3nnc(C)s3)n2)cc1	-6.02 (active)
O=[N+]([O-])c1ccc(NC(=S)N2CCN(c3ccccn3)CC2)cc1	inactive
CCCCN(C)CCC(=O)Nc1ccc(Cl)cc1	inactive
Cc1ccccc1OCC(=O)Nc1nnc(S(=O)(=O)N2CCCC2)s1	inactive
FC(F)Oc1ccc(NC(=S)NCc2ccco2)cc1Cl	-4.6 (active)
CCc1ccc(-c2cc3c(=O)n(CC(=O)NCCCN4CCN(Cc5ccccc5)CC4)nc(C)n3n2)cc1	inactive
Cc1cc(N2CCOCC2)nc2ccc(NC(=S)N3CCN(Cc4ccccc4)CC3)cc12	inactive
Cc1cc(C)cc(NC(=S)NCCc2c[nH]c3ccccc23)c1	-5.78 (active)
Cc1ccc(NC(=O)c2nc[nH]c2C(=O)N[C@@H](CCCCNC(=O)OC(C)(C)C)C(=O)OC(C)(C)C)cc1	-9.54 (active)
O=C(COc1coc(CN2CCN(c3ccccc3)CC2)cc1=O)Nc1ccccc1F	inactive
CSc1nnc(NC(=O)c2nc(S(=O)(=O)Cc3ccc(C)cc3)ncc2Cl)s1	inactive
O=C(N/N=C/c1ccc([N+](=O)[O-])o1)c1cccc(S(=O)(=O)N2CCOCC2)c1	inactive
OC(c1ccccc1)c1nccn1Cc1ccccc1 (stereo not drawn)	inactive
CCOC(=O)c1c(C)[nH]c(=S)c(C#N)c1-c1ccccc1	-6.66 (active)
Cc1ccc2cc(/C=N/Nc3ccc(C(=O)O)cc3)c(Cl)nc2c1	-14.6 (active)
CCN(CC)CCNCC(=O)Nc1ccc(Oc2ccccc2)cc1	inactive
COc1ccc(NC(=O)CN(Cc2ccccc2)S(C)(=O)=O)cc1OC	inactive
Cc1ccc(C)c(S(=O)(=O)N2CCCOC2CNC(=O)C(=O)NC2CCCCC2)c1 (stereo not drawn)	inactive
CN(c1cccc(NC(=O)c2ccc(CN3CCc4ccccc4C3)cc2)c1)S(C)(=O)=O	inactive
CCOC(=O)N1CCN(S(=O)(=O)c2ccc(OC)cc2)CC1	inactive
CCOC(=O)Nc1ccc2c(c1)N(C(=O)CCCl)c1ccccc1[S@]2=O	inactive
COc1c(Br)cc2c(C)c(C(=O)N3CCOCC3)oc2c1Br	inactive
COc1ccc(OCCCC(=O)OC(C)C(=O)Nc2ccccc2[N+](=O)[O-])cc1 (stereo not drawn)	inactive
CC(=O)Nc1cccc(Oc2cc(C#N)c(C#N)cc2N2CCOCC2)c1	inactive
